An excerpt weighted towards active compounds, which were near 1.7% of everything screened.
IDH1 R132H inh – qHTS for Inhibitors of mutant isocitrate dehydrogenase 1 (IDH1): qHTS; Isocitrate dehydrogenase [NADP] cytoplasmic (Homo sapiens), O75874; Potency, µM (top dose mostly 76.6 µM), for inactives: at the highest dose activity change, negative = inhibition, hits mostly inhibitors; IDH1-R132H enzyme, NADPH consumption, diaphorase/resazurin fluorescence; 0.093% of 390,000 active; further: on the % scale 0 is the no-effect control and ±100 the full control effect; nearly all actives have a fitted effect of over 65% in size
Target sequence (O75874 whole entry R132H, stated change not applied): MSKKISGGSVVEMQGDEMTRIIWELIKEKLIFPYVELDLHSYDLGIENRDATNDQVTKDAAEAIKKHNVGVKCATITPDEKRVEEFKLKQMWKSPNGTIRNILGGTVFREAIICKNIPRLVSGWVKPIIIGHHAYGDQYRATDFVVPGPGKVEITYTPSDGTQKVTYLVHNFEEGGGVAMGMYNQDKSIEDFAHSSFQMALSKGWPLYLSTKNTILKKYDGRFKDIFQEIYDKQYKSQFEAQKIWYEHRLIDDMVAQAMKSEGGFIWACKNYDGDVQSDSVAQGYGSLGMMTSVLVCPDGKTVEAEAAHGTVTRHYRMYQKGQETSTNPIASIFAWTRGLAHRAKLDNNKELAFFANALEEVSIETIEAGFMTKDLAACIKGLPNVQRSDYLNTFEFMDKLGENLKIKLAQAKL
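IDH1-R132H (0.5 ug/mL dispensed) in pH 7.5 Tris buffer was preincubated 30 min with compound, then given a substrate mix of 0.016 mM NADPH and 2 mM alpha-KG for 80 min at room temperature; remaining NADPH was read by diaphorase/resazurin fluorescence.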
TrxR1 substrate – qHTS Assay for Substrates of Mammalian Selenoprotein Thioredoxin Reductase 1 (TrxR1): qHTS. Potency, µM (titrated, usually from 114 µM), for the others: top-dose activity change, negative = substrate turnover. 0.01% of 390,000 active. Thioredoxin reductase 1, cytoplasmic (Rattus norvegicus), O89049. purified TrxR1 substrate turnover, NADPH consumption readout; further: on the % scale 0 is the no-effect control and ±100 the full control effect; nearly all actives have a fitted effect of over 50% in size
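Rat TrxR1, dispensed at 90 nM, was prereduced with 400 uM NADPH (final) for 5 min at ~22 deg C, then incubated with compound 15 min before 400 uM selenite. A first-read NADPH fluorescence drop versus no-compound background flagged substrates.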
rTrxR1 inhibitor – qHTS Assay for Inhibitors of Mammalian Selenoprotein Thioredoxin Reductase 1 (TrxR1): qHTS; Thioredoxin reductase 1, cytoplasmic (Rattus norvegicus), O89049; Potency, µM (top dose mostly 114 µM), without a hit: at the highest dose activity change, negative = inhibition, hits mostly inhibitors; recombinant rTrxR1, NADPH fluorescence consumption, selenite substrate; 1% of 390,000 active; AID 588453, 2011; further: on the % scale 0 is the no-effect control and ±100 the full control effect; nearly all actives have a fitted effect of over 65% in size
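Rat TrxR1 (90 nM in the dispensed reagent) was pre-reduced with 400 uM NADPH for 5 min at room temperature, then incubated with compound for 15 min. After 400 uM selenite was added, NADPH fluorescence (Ex 340/Em 450 nm) was followed for 8 min.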
GRP78 ERSR act – qHTS for Inducers of the Endoplasmic Reticulum Stress Response (ERSR) in Human Glioma: qHTS; U87-MG GRP78 promoter luciferase reporter, 16 h; Potency, µM, for inactives: at the highest dose activation, hits mostly activators; 0.02% of 420,000 active; AID 602332, 2012; further: series mostly up to about 76 µM; % of control where 0% means no effect; nearly all actives have a fitted effect of over 35% in size
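Stably transfected U87-MG human glioma cells carrying a GRP78-based luminescent sensor were seeded at 1000 cells/well, pin-dosed with compounds and incubated 16 h. Luciferase reagent was then added, and end-point luminescence was read after 10 min at room temperature.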
ALOX12 inh – Primary qHTS assay for inhibitors of human arachidonate 12S-lipoxygenase (ALOX12): Round 2; 1.1% of 580,000 active; AID 1671190, 2021; purified 12hLO, xylenol orange hydroperoxide absorbance; Potency, µM (doses to about 108 µM), for inactives: at the top dose activity change, negative = inhibition, usual class: inhibitors; further: on the % scale 0 is the no-effect control and ±100 the full control effect
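Purified human 12hLO at 150 nM in 25 mM Hepes, 0.01% Triton X-100, pH 7.0, preincubated 15 min at room temperature with compound. Reaction started with 40 uM arachidonic acid, 30 min at room temperature. Hydroperoxide measured by Fe-xylenol orange, 573/405 nm absorbance ratio.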
Apoferritin bind – qHTS Assay for Identification of Novel General Anesthetics. Ferritin light chain (Equus caballus), P02791. apoferritin/1-aminoanthracene competitive binding, fluorescence. Potency, µM (doses to about 77.5 µM), inactives show at the highest dose activity change, negative = displacement, actives largely listed as inhibitors. 0.074% of 350,000 active; further: on the % scale 0 is the no-effect control and ±100 the full control effect; nearly all actives have a fitted effect of over 20% in size
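Probe: 1-aminoanthracene (50% saturated, PBS). Protein: horse-spleen apoferritin, 10 uM. Incubation: 10 min, room temperature. Detection: 380 nm excitation, 535 nm emission. Analysis: normalized response, four-parameter Hill.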
* = called active by the depositor; u = inconclusive; x = not tested or not shown; ! = a repeat was not active; [ ] = dose if it differs, or a comment. The call rests on the fitted dose curve; in most records, active means well fitted curve in the direction sought with a large enough effect; inconclusive means small, poorly fitted or top-dose-only effect, or another doubt; inactive means no such curve, though single readings can be large; an effect the other way counts as inactive or inconclusive. Potency means the concentration at half of the fitted maximal effect.

SMILES	IDH1 R132H inh	TrxR1 substrate	rTrxR1 inhibitor	GRP78 ERSR act	ALOX12 inh	Apoferritin bind
O=S(=O)(c1ccc2ncn(O)c2c1)N1CCOCC1	2%	10%	34%	-3%	-9%	-3%
O=C(C1=C(O)C(=O)N(CC2CCCO2)C1c1cccc(Cl)c1)c1ccco1 (centres undefined)	7%	-12%	-20%	5%	28µM*	-10%
O=C(CS(=O)(=O)c1ccccc1)c1cc2ccccc2oc1=O	15%	-8%	16µM*	3%	x	-17%
COc1ccc(OCCN2CCN(C(=O)c3nn(Cc4ccccc4)c(=O)c4ccccc34)CC2)cc1	x	x	x	x	14%	x
CNC(=O)c1cc(Oc2ccc(NC(=O)Nc3ccc(Cl)c(C(F)(F)F)c3)c(F)c2)ccn1	x	x	x	x	3%[57.4 µM]	x
Cc1ccc(N=Cc2cccc(O)c2O)c(C)c1	x	-8%	32µM*	u	-21%	u
CC(=O)Oc1cc2c(cc1Cl)C(c1cccs1)CC1(CC(C)(C)NC(=S)N1)O2 (centres undefined)	7%	-21%[57.1 µM]	17%[57.1 µM]	5%	32µM*	-16%
O=C(O)c1ccc(NC2=C(Cl)C(=O)c3ccccc3C2=O)cc1	-8%	-5%	0.5µM*	-17%	-21%	8%
CCNC(=O)COC(=O)c1cc(-c2ccco2)nc2ccccc12	2%	29%	11µM*	-3%	7.1µM*	230%
Cc1ccc2cc(CN(Cc3nnnn3Cc3ccco3)CC3CCCO3)c(=O)[nH]c2c1C (centres undefined)	7%	-6%	25µM*	-1%	15%	-6%
CCCc1noc(-c2ccn3c(CNC(=O)c4ccc(C)c(F)c4)nnc3c2)n1	x	x	x	x	50µM*	x
COc1ccc(CCNC(=O)c2cc3c(N4CCSCC4)nc(C)cn3n2)cc1OC	x	x	x	x	0%	x
Cn1nc(C(=O)NCCN2Cc3ccccc3OC(c3ccsc3)C2)c2ccccc2c1=O (centres undefined)	x	x	x	-2%	6%	x
CCN(CC)c1ccc(C=Nc2ccc(C)cc2C)c(O)c1	9%	-17%[57.1 µM]	22%[57.1 µM]	11%	-2%	-14%
O=c1cc(-c2ccccc2)n2c(SCc3ccc([N+](=O)[O-])cc3)nnc2[nH]1	10%	8%[57.1 µM]	19%[57.1 µM]	-1%	6%	5%
COC(=O)Cc1ccc(NC(=S)NCCO)cc1	5%	7%[57.1 µM]	8%[57.1 µM]	0%	2%	0%
Cc1ccc(/C=C/C(=O)NCC2COc3ccccc3O2)o1 (centres undefined)	-1%	5%	16µM*	10%	u	-14%
Cc1cccc(NC(=S)NC(=O)/C=C/c2ccco2)c1	13%	4%	22µM*	4%	u	u
COCCNc1nc(-c2ccc(Cl)cc2C)c2sccc2n1	x	x	x	-1%	u	x
Cc1ccccc1-c1ccc(COc2ccc3c(cnn3CCC(=O)O)c2)cc1	x	x	x	x	45µM*	x
COc1ccc2cc3cc(C(=O)NCCCN4CCC(C)CC4)oc3nc2c1	6%	700%	50µM*	12%	x	103%
Cc1cccc2sc(N(CCCN(C)C)C(=O)c3ccc4ncsc4c3)nc12	-4%	2%	14%	1%	u	-15%
CC(C)c1nc2sc3c(=O)[nH]c(=S)[nH]c3c2c2c1CCCC2	u	-4%	u	0%	25µM*	2%
O=C(CCSc1nccc(C(F)(F)F)n1)NC1CCCCC1	x	x	x	x	8%	x
CN1CCc2cccc3c2[C@H]1Cc1ccc(O)c(O)c1-3	9%	10%	22µM*	-10%	1.4µM*!	-1%
Cc1ccc(S(=O)(=O)N/N=C2/CC(=O)CC(C)(C)C2)cc1[N+](=O)[O-]	3%	-3%	40µM*	-2%	-15%	-12%
CCN1CCN(CCCN2CC3(CCN(C(=O)C4CCOC4)CC3)OC2=O)CC1 (centres undefined)	x	x	x	x	-5%	x
CCOC(=O)N1C(=O)[C@@](c2ccc(Cl)cc2)(C(C)C)N1C(=O)OCC	4%	6%	u	-9%	-20%	0%

Source: PubChem BioAssay (National Center for Advancing Translational Sciences (NCATS))
